A selection: hits, their analogues and other compounds. The true share with any hit is near 11%.
NS1 function inh: blocks influenza NS1 protein function; Potency, µM (doses to about 46.1 µM), without a hit: at the top dose activity, positive = more growth; 270,000 tested, 0.4% active; AID 2326; calls by dose curve; further: actives are rising curves; nearly all actives have a fitted effect of over 50% in size
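A cell-based growth assay was used: compounds that relieve NS1-induced slow growth of budding yeast raise OD600. Assay medium was yeast nitrogen base with ammonium sulphate and -URA supplement, pH 6.0, with 2% galactose.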
Pf growth 96h: P. falciparum growth inhibition at 96 hour, primary screen for plastid delayed-death inhibitors | 320,000 tested, 6.9% active | Potency, µM (top dose mostly 28.7 µM), for the others: at the highest dose activity change, negative = inhibition, most hits filed as inhibitors | P. falciparum luciferase reporter growth, 96 h; further: on the % scale 0 is the no-effect control and ±100 the full control effect
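Two parasite generations (96 h, 37 C, 5% CO2) of compound exposure in infected erythrocytes (0.05% parasitemia, 2% hematocrit). Luciferase-reporter P. falciparum; decreased luminescence indicates inhibited growth, aimed at apicoplast-acting delayed death.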
VACV Venus inh: vaccinia inhibition (Venus reporter); AID 720580; 330,000 tested, 0.46% active; Potency, µM (doses to about 36.5 µM), for inactives: at the highest dose activity change, negative = inhibition, hits mostly inhibitors; Vaccinia virus Venus reporter expression, fluorescence; calls by dose curve; tested in A549 cells; further: on the % scale 0 is the no-effect control and ±100 the full control effect; nearly all actives have a fitted effect of over 30% in size
HCV inh: inhibitors of hepatitis C virus infection; Huh7.5.1 HCVcc-Cre infection, luciferase reporter, 44 h; 340,000 tested, 3.4% active; Potency, µM (series often up to 41.8 µM), for the others: at the highest dose activity change, negative = inhibition, usual class: inhibitors; further: on the % scale 0 is the no-effect control and ±100 the full control effect
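A cell-based infection assay in which seeded cells (1,000 per well) receive test compound after 4 h, are inoculated with HCVcc-Cre at approximately 0.5 moi, and are incubated 44 h before luminescence detection.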
Pf growth 48h: P. falciparum growth inhibition at 48 hours (one generation); P. falciparum luciferase growth in erythrocytes, 48 h; Potency, µM (series often up to 28.7 µM), inactives show top-dose activity change, negative = inhibition, actives largely listed as inhibitors; 310,000 tested, 5.9% active; further: on the % scale 0 is the no-effect control and ±100 the full control effect
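Compounds are pin-transferred into medium, infected erythrocytes (2% hematocrit, 0.1% parasitemia final) are added, and plates sit one parasite generation at 37 C in 5% CO2. Detection reagent is then added and luminescence measured.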
Vaccinia mCherry: vaccinia inhibition (mCherry reporter); Potency, µM (top dose mostly 36.5 µM), for the others: top-dose activity change, negative = inhibition, usual class: inhibitors; 310,000 tested, 0.63% active; Vaccinia virus mCherry reporter infection, fluorescence; calls by dose curve; tested in A549 cells; further: on the % scale 0 is the no-effect control and ±100 the full control effect; nearly all actives have a fitted effect of over 35% in size
An asterisk follows results filed as active; ! = not active in a repeat; [ ] = dose if it differs, or a comment. Unless noted, the call rests on the fitted dose curve; in most records, active means well fitted inhibition curve with a large enough effect; inconclusive means small, poorly fitted or top-dose-only effect, or another doubt; inactive means no such curve, though single readings can be large or run the other way. Potency means the concentration at half of the fitted maximal effect.

For CCOC(=O)c1sc(NC(=O)CSc2nnc(-c3ccc(OC)cc3)n2CCOC)nc1C the results were NS1 function inh -40%, Pf growth 96h 13µM*, HCV inh inconclusive and Pf growth 48h inconclusive.
Screening O=C(NN=Cc1ccc(Cl)cc1Cl)c1ccccc1 returned VACV Venus inh -12% and Vaccinia mCherry -5%.
For O=C(COc1ccc(F)cc1)Nc1ccc2nc(SCCOc3ccccc3)sc2c1 the results were VACV Venus inh -1% and Vaccinia mCherry -12%.
For NS(=O)(=O)c1ccc(CCNc2ncnc3sccc23)cc1 the results were NS1 function inh -3%, HCV inh 5.6µM* and Pf growth 48h 6%.
Cc1ccc(S(=O)(=O)N2CCN(C(=O)C3CCN(C(=O)c4ccc(F)cc4)CC3)CC2)c(C)c1 was read as Pf growth 96h inconclusive, VACV Venus inh -26%, HCV inh 11µM*, Pf growth 48h 13µM* and Vaccinia mCherry inactive.
CC1=Nn2c(nnc2-c2ccccc2Cl)SC1 was read as NS1 function inh 6%, Pf growth 96h inconclusive, HCV inh 19% and Pf growth 48h 0%.
`O=c1[nH]c2ccccc2nc1-c1ccccc1` gave NS1 function inh -12%, Pf growth 96h 55%, VACV Venus inh -6%, HCV inh 11%, Pf growth 48h 53% and Vaccinia mCherry -8%.
For CN1C[C@@H]2C(c3ccc(C(F)(F)F)cc3)C3(c4cccnc4)CC2(C3)[C@H]1c1ccccc1 (some centres not stated) the results were NS1 function inh -17%, Pf growth 96h 2.9µM*, VACV Venus inh -6%, HCV inh 21%, Pf growth 48h 2.3µM* and Vaccinia mCherry -12%.
Screening CCn1c(SCC(=O)c2ccc3c(c2)OCCO3)nnc1C(C)C returned NS1 function inh -7%, Pf growth 96h inconclusive, VACV Venus inh -14%, HCV inh 12%, Pf growth 48h -19% and Vaccinia mCherry -2%.
Screening O=C(Cc1ccccc1)Nc1nccs1 returned NS1 function inh 0%, Pf growth 96h 9%, HCV inh -6% and Pf growth 48h 38%.
For COc1ccc(-c2nnc(NC(=O)Cc3ccccc3)s2)c(OC)c1 the results were NS1 function inh 0%, Pf growth 96h 88%, HCV inh 10% and Pf growth 48h 88%.
Screening C/C(=N\NC(=S)NCCc1ccccc1)c1ccc(Cl)cc1Cl returned NS1 function inh -44%, Pf growth 96h 27%, VACV Venus inh -14%, HCV inh -26%, Pf growth 48h inconclusive and Vaccinia mCherry -21%.
`O=C(Cn1nnc(-c2ccc(S(=O)(=O)N3CCCC3)cc2)n1)Nc1ccccc1-n1cccc1` gave NS1 function inh -32%, Pf growth 96h inconclusive, HCV inh 0% and Pf growth 48h 9.3µM*.
For O=C(Nc1ccc(N2CCN(C(=O)c3ccccc3)CC2)cc1)c1cccs1 the results were NS1 function inh -9%, Pf growth 96h 27%, VACV Venus inh -5%, HCV inh 2%, Pf growth 48h -14% and Vaccinia mCherry inactive.
Screening O=C(CCl)Nc1ccc(Oc2cnc3ccccc3n2)cc1 returned NS1 function inh inconclusive, Pf growth 96h 0.74µM*, HCV inh inconclusive and Pf growth 48h 1.7µM*.
Screening CN1CCc2c(c3ccccc3n2Cc2ccccc2)C1 returned NS1 function inh -7%, Pf growth 96h inconclusive, VACV Venus inh 13µM*!, HCV inh -28%, Pf growth 48h -7%[12.8 µM] and Vaccinia mCherry 28µM*!.
`Cc1nn(CC(=O)NCCCN2CCCCC2)c(=O)c2cc(-c3ccccc3)nn12` gave NS1 function inh 1%, Pf growth 96h 4.1µM*, HCV inh -17% and Pf growth 48h 17%.
CCn1c(=O)c(C(=O)Nc2ccc(C)cc2C)c(O)c2ccccc21 was read as NS1 function inh -6%, Pf growth 96h 0%, VACV Venus inh -8%, HCV inh 10µM*, Pf growth 48h 2% and Vaccinia mCherry inactive.
Screening Cc1nn(CC(=O)NCCCN2CC(C)CC(C)C2)c(=O)c2cccn12 (configuration not stated) returned NS1 function inh -12%, Pf growth 96h 10µM*, VACV Venus inh -11%, HCV inh 23%, Pf growth 48h 26% and Vaccinia mCherry -14%.
For O=C(c1c(F)cccc1F)N1CCCC(c2nc(-c3cccs3)no2)C1 (configuration not stated) the results were NS1 function inh 2%, Pf growth 96h 8.3µM*, VACV Venus inh 0%, HCV inh -2%, Pf growth 48h 27% and Vaccinia mCherry -7%.
For CCn1c(N2CCN(S(=O)(=O)c3ccc(OC)cc3)CC2)nc2ccccc21 the results were NS1 function inh -64%, Pf growth 96h 12µM*, VACV Venus inh -26%, HCV inh 10µM*, Pf growth 48h inconclusive and Vaccinia mCherry inactive.
Screening O=C(NCCN1CCN(c2cccc(Cl)c2)CC1)c1cccn2c(=O)c3ccccc3nc12 returned NS1 function inh -75%, VACV Venus inh 1%, HCV inh 4% and Vaccinia mCherry 3%.
For COc1cccc(C2CC(=O)Nc3cc4c(cc32)OCO4)c1OC(C)C (configuration not stated) the results were VACV Venus inh -30% and Vaccinia mCherry inconclusive.
Screening Cc1nn2c(N3CCN(CCO)CC3)c3c(nc2c1-c1ccccc1)CCCC3 returned NS1 function inh -2%, Pf growth 96h inconclusive, VACV Venus inh inconclusive, HCV inh -19%, Pf growth 48h 8.3µM* and Vaccinia mCherry -23%.
For CSc1nc(Cl)c(Cc2ccc(OCC(C)C)cc2)c(N2CCOCC2)n1 the results were NS1 function inh -5%, Pf growth 96h inconclusive, HCV inh 11µM* and Pf growth 48h inconclusive.

Screening data (PubChem BioAssay)
